Some test systems named below: SR leukemia; RPMI-8226 leukemia; OVCAR-8 ovarian; OVCAR-5 ovarian; OVCAR-4 ovarian; IGROV1 ovarian; OVCAR-3 ovarian; HS 578T breast; T-47D breast; BT-549 breast; MDA-MB-435 melanoma; SW-620 colon; MCF7 breast; HCT-116 colon; HCC-2998 colon; KM12 colon; SK-OV-3 ovarian; NCI/ADR-RES ovarian.
Holding throughout (test): NCI-60 one-dose screen, 48 h (100 = growth as untreated, 0 = no growth, -100 = all killed)
Conditions in all cases: 10 µM unless noted

This is part of a sample that, as a whole, favours compounds with a hit. Of some 83,000 tested, about 20% had one in any assay.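 Compound tested at a single concentration for 48 hours in 96-well plates; a percent growth value below 10 was scored as active.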 Values without a mark were called inactive. Activity calls are given as the source filed them.

As for `C=CC[N+]1(CC)CCN=C1CCCCCCCCCCCCCCCCC` (stereo unspecified), the growth with SR leukemia was -64.7% (active); in the assay on RPMI-8226 leukemia, -54.7% (active); in the assay with OVCAR-8 ovarian, -95.2% (active); in the assay on OVCAR-5 ovarian, -97.5% (active); with OVCAR-4 ovarian it was -72.2% (active); in the assay with IGROV1 ovarian it was -86% (active). The growth in the assay with OVCAR-3 ovarian is -94.1% (active); in the assay with HS 578T breast, -41.3% (active); with T-47D breast, -62.9% (active); in the assay with BT-549 breast, -75.9% (active); in the assay on MDA-MB-435 melanoma, -85% (active); in the assay on SW-620 colon it was -89.7% (active). Besides, the growth with MCF7 breast was -81.7% (active); with HCT-116 colon, -100% (active); in the assay on HCC-2998 colon it was -73.5% (active); in the assay on KM12 colon, -97.9% (active).

For `O=C(/C=C/c1ccc(B(O)O)cc1)/C=C/c1ccc(B(O)O)cc1`, the growth was 8.8% (active) in the assay with SR leukemia; -23.5% (active) in the assay on RPMI-8226 leukemia; 72.2% with OVCAR-8 ovarian; 92.8% in the assay on OVCAR-5 ovarian; 46.8% in the assay with SK-OV-3 ovarian; -73.3% (active) with IGROV1 ovarian. For the same compound, the growth was 27.8% in the assay with OVCAR-3 ovarian; 4.54% (active) in the assay on HS 578T breast; 91.7% with NCI/ADR-RES ovarian; 27% in the assay on T-47D breast; -11.8% (active) with BT-549 breast; -46.6% (active) with MDA-MB-435 melanoma. Also, the growth in the assay on SW-620 colon is -25.2% (active); in the assay with MCF7 breast it was 3.78% (active); in the assay on HCT-116 colon, -94.4% (active); in the assay on HCC-2998 colon, -77.1% (active); in the assay with KM12 colon, -86.7% (active).

As to `O=C(O)c1ccccc1Nc1cccc(S(F)(F)(F)(F)F)c1`, the growth was 99.1% in the assay with SR leukemia; 100% in the assay on RPMI-8226 leukemia; 98.9% with OVCAR-8 ovarian; 115% in the assay on OVCAR-5 ovarian; 102% with OVCAR-4 ovarian; 99.8% in the assay on IGROV1 ovarian. Moreover, the growth is 95% with OVCAR-3 ovarian; 99.2% in the assay with HS 578T breast; 106% in the assay on NCI/ADR-RES ovarian; 85.8% in the assay on T-47D breast; 106% with BT-549 breast; 101% in the assay on MDA-MB-435 melanoma. In addition, the growth with SW-620 colon was 94%; in the assay on MCF7 breast, 93.1%; with HCT-116 colon it was 98.3%; in the assay on HCC-2998 colon, 108%; in the assay with KM12 colon, 100%.

Take `COc1ccc(N(Cc2cc(OC)c(OC)c(OC)c2)C2OC(=O)c3ccccc32)cc1` (stereo unspecified): the growth in the assay on SR leukemia was 12.1%; in the assay with RPMI-8226 leukemia it was 10.6%; in the assay on OVCAR-8 ovarian, 22.1%; with OVCAR-5 ovarian, 65.5%; in the assay with OVCAR-4 ovarian, 62.7%; in the assay with IGROV1 ovarian, 36.3%. Moreover, the growth in the assay with OVCAR-3 ovarian was -18.4% (active); in the assay on HS 578T breast, 22.1%; in the assay on NCI/ADR-RES ovarian, 10.1%; in the assay on T-47D breast it was 45.8%; with MDA-MB-435 melanoma, -55% (active); in the assay with SW-620 colon, 20.3%. Also, the growth was 16.4% in the assay on MCF7 breast, 23% with HCT-116 colon, 43.9% in the assay on HCC-2998 colon and 27.7% with KM12 colon.

On to `CCCCCCCCCCCCCC1=NCCN1CCO`, for which the growth in the assay with SR leukemia is -4.54% (active); in the assay with RPMI-8226 leukemia, 21%; in the assay with OVCAR-8 ovarian, 52.6%; in the assay with OVCAR-5 ovarian, 79.1%; in the assay with SK-OV-3 ovarian it was 107%; in the assay on IGROV1 ovarian, 13.3%. Moreover, the growth was 164% in the assay with OVCAR-3 ovarian; 37.9% in the assay with HS 578T breast; 84.5% with NCI/ADR-RES ovarian; 65.7% with T-47D breast; 123% in the assay on BT-549 breast; 85.3% in the assay with MDA-MB-435 melanoma. Moreover, the growth in the assay on SW-620 colon was -38.6% (active); with MCF7 breast it was 54.8%; in the assay with HCT-116 colon it was -36.2% (active); in the assay on HCC-2998 colon it was 71.2%; with KM12 colon, 56.7%.

In the case of `COc1ccc(S(=O)(=O)NCCNc2nccc(-c3c(-c4cccc(N)c4)nc4sccn34)n2)cc1`, the growth is 107% in the assay on SR leukemia; 96% in the assay on RPMI-8226 leukemia; 98.2% with OVCAR-8 ovarian; 121% in the assay with OVCAR-5 ovarian; 108% in the assay with SK-OV-3 ovarian; 98% in the assay on IGROV1 ovarian. The growth with OVCAR-3 ovarian was 100%; in the assay with HS 578T breast, 97.9%; in the assay with NCI/ADR-RES ovarian, 101%; in the assay with T-47D breast, 75.9%; with BT-549 breast, 82.8%; in the assay with MDA-MB-435 melanoma, 103%. The growth in the assay with SW-620 colon was 113%; in the assay with MCF7 breast it was 90.8%; with HCT-116 colon, 98%; in the assay on HCC-2998 colon, 122%; with KM12 colon, 64.6%.

For the compound `O=C1/C(=C/c2ccc(F)cc2)CN(C(=O)CCN2CCC(=NO)CC2)C/C1=C\c1ccc(F)cc1`, the growth in the assay with SR leukemia was 4.41% (active); with RPMI-8226 leukemia, -37.6% (active); with OVCAR-8 ovarian, 5.09% (active); in the assay with OVCAR-5 ovarian, -53.9% (active); in the assay on OVCAR-4 ovarian it was -18.7% (active); with IGROV1 ovarian, -29.2% (active). For the same compound, the growth in the assay with OVCAR-3 ovarian was -60% (active); in the assay on HS 578T breast, 11.4%; with NCI/ADR-RES ovarian it was 12.5%; in the assay with T-47D breast, -18.9% (active); in the assay on BT-549 breast it was -26.6% (active); in the assay on MDA-MB-435 melanoma it was -49.9% (active). Moreover, the growth in the assay with SW-620 colon is -56.5% (active); with MCF7 breast, -48.6% (active); in the assay on HCT-116 colon it was -65.6% (active); in the assay on HCC-2998 colon it was -83.3% (active); in the assay with KM12 colon, -77.2% (active).

For the compound `COc1ccc(/C=N\NC(=O)CN2CCN(c3cc4c(cc3F)c(=O)c(C(=O)N/N=C/c3ccc(OC)cc3)cn4C3CC3)CC2)cc1`, the growth with SR leukemia is 72.1%; in the assay on RPMI-8226 leukemia, 69.4%; with OVCAR-8 ovarian, 92.2%; in the assay on OVCAR-5 ovarian, 122%; in the assay with SK-OV-3 ovarian, 112%; in the assay on IGROV1 ovarian it was 72%. The growth with OVCAR-3 ovarian is 85.2%; with HS 578T breast it was 92.4%; in the assay with NCI/ADR-RES ovarian, 88.2%; with T-47D breast it was 82.5%; in the assay on BT-549 breast, 88.5%; in the assay on MDA-MB-435 melanoma, 90.3%. Further, the growth in the assay on SW-620 colon is 101%; in the assay with MCF7 breast, 73.2%; with HCT-116 colon, 88.8%; in the assay with HCC-2998 colon, 102%; in the assay with KM12 colon, 89.8%.

Consider `CCN(CC)CCC(=O)Nc1ccc(Cn2nnc3c2C(=O)c2nnn(Cc4ccc(NC(=O)CCN(CC)CC)cc4)c2C3=O)cc1`, for which the growth with SR leukemia was -18.9% (active); in the assay on RPMI-8226 leukemia, -16.6% (active); in the assay with OVCAR-8 ovarian it was -35.6% (active); in the assay with OVCAR-5 ovarian, -19.1% (active); in the assay on SK-OV-3 ovarian it was -8.54% (active); with IGROV1 ovarian it was -55.6% (active). Moreover, the growth was -16.2% (active) in the assay on OVCAR-3 ovarian; 14.2% in the assay on HS 578T breast; 99.3% in the assay with NCI/ADR-RES ovarian; -58% (active) in the assay on T-47D breast; -94.2% (active) with BT-549 breast; -80.1% (active) with MDA-MB-435 melanoma. Moreover, the growth in the assay on SW-620 colon was -9.46% (active); in the assay with MCF7 breast, -60.2% (active); in the assay with HCT-116 colon it was -87.9% (active); in the assay on HCC-2998 colon, -47.2% (active); in the assay on KM12 colon, -6.54% (active).

The record behind these values is PubChem BioAssay (NCI).
